Gal4-VP16 FLuc: VP16 counterscreen qHTS for inhibitors of ROR gamma transcriptional activity. Drosophila S2 Gal4-VP16 UAS-luciferase, luminescence, 20 h. Potency, µM (top dose mostly 53.6 µM), without a hit: at the top dose activity, negative = inhibition, hits mostly inhibitors. 310,000 tested, 3.5% active;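 further: Gal4-VP16 expression switched on by copper sulfate through the metallothionein promoter; potency means the concentration at half of the fitted maximal effect; on the % scale 0 is the no-effect control and ±100 the full control effect; nearly all actives have a fitted effect of over 50% in size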
MBNL1 CUG block: qHTS Assay for Inhibitors of MBNL1-poly(CUG) RNA binding | Potency, µM (top dose mostly 57.5 µM), inactives show at the highest dose activity change, negative = inhibition, usual class: inhibitors | Muscleblind-like protein 1 (Homo sapiens), Q9NR56 | TR-FRET MBNL1-His/biotin-(CUG)12 binding, 665/545 ratio | AID 2675, 2010 | 280,000 tested, 0.036% active; active means well fitted inhibition curve with a large enough effect in the signal ratio, with a control signal flat, not every such curve was filed as active; inconclusive means small, poorly fitted or top-dose-only effect, or effect the other way, or a change in a side signal; inactive means no such curve, though single readings can be large or run the other way; the % refers to the signal ratio; further: potency means the concentration at half of the fitted maximal effect; on the % scale 0 is the no-effect control and ±100 the full control effect
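His-tagged MBNL1 binding to biotinylated (CUG)12 RNA was measured by TR-FRET using terbium anti-His antibody (0.055 ng/ul final) and streptavidin-XL665 (5 nM final). Compounds were titrated 92 nM to 58 uM; 60 min at room temperature.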
CtBP-E1A inh: qHTS Assay for Inhibitors of the CtBP/E1A Interaction. AlphaScreen GST-E1A/His-CtBP binding, 1536-well; hits give low values. 340,000 tested, 0.49% active. activity change, % (test concentration not listed); in the data active means activity change below about -65%; inconclusive means mostly about -30% to -63%; further: on the % scale 0 is the no-effect control and ±100 the full control effect
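AlphaScreen with 125 nM GST-E1A and 125 nM His-CtBP (5X stocks) in Tris pH 8.0, 300 mM NaCl, BSA, Tween 20, TCEP. Compounds preincubated 2 h at 37 deg C, then glutathione donor/nickel acceptor beads added for 1 h at 37 deg C in dark.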
Six1-Eya2 inh: qHTS Assay for Inhibitors of the Six1/Eya2 Interaction; AlphaScreen GST-Six1/His-Eya2 binding, biochemical; hits give low values; activity change, % (no concentration beside the values); 360,000 tested, 0.56% active; AID 651725, 2012; in the data active means activity change below about -65%; inconclusive means mostly about -30% to -63%; further: on the % scale 0 is the no-effect control and ±100 the full control effect
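Compounds are tested against tagged Six1 and Eya2 proteins bridged by glutathione donor and nickel acceptor beads; after a one-hour incubation at 37 °C without light, AlphaScreen emission is recorded.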
RORgamma inh: qHTS for inhibitors of ROR gamma transcriptional activity | Potency, µM (titrated, usually from 53.6 µM), without a hit: at the top dose activity change, negative = inhibition, usual class: inhibitors | Drosophila S2 Gal4-RORgamma UAS-luciferase reporter, 20 h | 310,000 tested, 5.4% active | AID 2551, 2010; further: potency means the concentration at half of the fitted maximal effect; on the % scale 0 is the no-effect control and ±100 the full control effect; nearly all actives have a fitted effect of over 60% in size
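Luciferase reporter read in Schneider cells carrying Gal4-RORγ (mouse) and UAS-Photinus luciferase; cells given compound 1 h before 700 uM copper sulfate induction, then incubated 20 h at ambient temperature.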
CBFb-RUNX1 inh: qHTS Assay for Compounds Blocking the Interaction Between CBF-beta and RUNX1 for the Treatment of Acute Myeloid Leukemia; Potency, µM (titrated, usually from 59.8 µM), for inactives: at the top dose activity, negative = inhibition, actives largely listed as inhibitors; AID 1477, 2009; AlphaScreen CBFb-His/RUNX1-biotin binding, biochemical; 230,000 tested, under 10 active; further: % of control where 0% means no effect
Target sequence (Q01196 whole entry, looked up): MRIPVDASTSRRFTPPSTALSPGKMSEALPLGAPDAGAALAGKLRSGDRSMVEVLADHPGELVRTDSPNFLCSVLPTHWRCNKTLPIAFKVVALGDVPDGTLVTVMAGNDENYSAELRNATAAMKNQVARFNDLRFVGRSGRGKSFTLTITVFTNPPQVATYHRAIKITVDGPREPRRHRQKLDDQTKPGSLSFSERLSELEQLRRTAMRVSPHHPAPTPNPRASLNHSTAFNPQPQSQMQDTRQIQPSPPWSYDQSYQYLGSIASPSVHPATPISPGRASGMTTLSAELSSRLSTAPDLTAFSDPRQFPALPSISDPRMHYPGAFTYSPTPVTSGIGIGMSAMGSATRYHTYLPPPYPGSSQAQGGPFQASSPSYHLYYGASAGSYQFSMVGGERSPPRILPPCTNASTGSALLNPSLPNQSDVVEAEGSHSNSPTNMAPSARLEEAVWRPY
Target sequence (Q13951 whole entry, looked up): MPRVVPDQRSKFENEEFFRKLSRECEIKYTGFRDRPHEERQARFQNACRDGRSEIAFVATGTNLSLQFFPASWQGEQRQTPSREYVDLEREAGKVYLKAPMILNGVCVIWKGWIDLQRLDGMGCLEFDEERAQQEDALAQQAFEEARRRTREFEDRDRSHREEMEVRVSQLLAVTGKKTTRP
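Room-temperature protein-protein interaction test with 30 nM each of His-tagged CBF-beta and biotinylated RUNX1, 15 min with compound, then 90 min with nickel plus streptavidin beads. Signal read in AlphaScreen mode.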
Active calls of the source: *; ? = inconclusive; . = no result shown; [ ] = another dose, or the depositor's remark. This is a sample that favours compounds with a hit; in the whole collection about 5.5% have one here. Unless noted, the call rests on the fitted dose curve; in most records, active means well fitted curve in the direction sought with a large enough effect; inconclusive means small, poorly fitted or top-dose-only effect, or another doubt; inactive means no such curve, though single readings can be large; an effect the other way counts as inactive or inconclusive.

SMILES	Gal4-VP16 FLuc	MBNL1 CUG block	CtBP-E1A inh	Six1-Eya2 inh	RORgamma inh	CBFb-RUNX1 inh
O=C(Nc1nc2ccccc2[nH]1)C1CCCC1	?	2%	11	-19	7.1µM*	-12%
O=C(Nc1cccc(C(=O)O)c1)/C(=C/c1cccc([N+](=O)[O-])c1)NC(=O)c1cccc(Br)c1	.	.	0	8	.	.
Cc1ccc(C2=Nc3ccccc3N=C(C(Cl)Cl)C2)cc1	?	11%	-17	-7	11µM*	-6%
CCCCCCN1C=C/C(=C\C=C(C#N)C#N)c2ccccc21	-15%	?	?	?	-10%	?
O=C(CSc1nnc(CCc2ccccc2)n1-c1ccc(Cl)cc1)c1ccccc1	?	3%	3	-4	11µM*	-1%
CN(C)c1ccc(-c2nnn(CC(=O)NCc3ccc4c(c3)OCO4)n2)cc1	-12%[10 µM]	68%	26	12	31%	-8%
COc1ccc(-c2cn3cc(Cl)ccc3n2)cc1OC	-3%	4%	?	-10	19%	2%
CC(=O)Oc1ccc(/C=C/C(=O)CC2OC(Oc3cc(OC(C)=O)c4c(c3)O[C@@H](c3ccc(OC(C)=O)cc3)CC4=O)C(OC(C)=O)C(OC(C)=O)C2OC(C)=O)cc1 (some centres not stated)	1%	.	.	.	14%	-5%[21.7 µM]
Cc1n[nH]c(=S)n1-c1ccc(Cl)cc1	-9%	14%	-3	10	?	5%
O=C(NCCN1CCOCC1)NC1(C(F)(F)F)Oc2ccc(Cl)cc2O1 (configuration not stated)	?	-7%	1	1	0.32µM*	-5%
COc1cc(NCCCC(C)N)c2ncccc2c1 (configuration not stated)	?	?	-70*	?	2.2µM*	.
COc1ccc(OC)c(NC(=O)CN2C(=O)COc3ccc(C)cc32)c1	0%	4%	5	-4	30%	.
CCN1C(=O)[C@@H]2[C@H](C1=O)[C@@H]1C[C@H]3C(=O)N(CC)C(=O)[C@H]3[C@@H]3C1=C(C(=O)N1C(=O)O/C(=N\CC4CC4)[C@]31C)[C@@H]2C	1%	.	.	.	-12%	-8%
COc1ccccc1/C=C1\S/C(=N/NC(=O)c2cccc(Br)c2)NC1=O	0.56µM*	1%	-1	-8	0.32µM*	0%
Cc1c(Cl)ccc(S(=O)(=O)Nc2cccnc2)c1Cl	-3%	-5%	1	4	-10%	.
CCCCCC(=O)NC(=S)Nc1ccc2oc(=O)ccc2c1	?	9%	-1	5	11µM*	4%
Cc1cccc(C(=O)NNC(=O)c2ccc(S(=O)(=O)N3CCOCC3)cc2)c1	-2%	-3%	17	2	13%	.
O=C(N/N=C/c1ccc2c(c1)OCCO2)c1ccncc1	0%	1%	4	-8	-4%	-1%
CC(C)CN(CC(C)C)C(=S)NC1CCCCC1	7.1µM*	1%	7	-22	2.8µM*	9%
O=C(CCCn1c(=S)[nH]c2ccccc2c1=O)NCCSCc1ccccc1	-5%[10 µM]	28%	-2	-4	13µM*	2%
CCOC(=O)Cc1c(C)nc2c(-c3ccc(Cl)cc3)c[nH]n2c1=O	16µM*	-4%	-12	-24	5.6µM*	-4%
COC(=O)N/N=C/c1cccc([N+](=O)[O-])c1	-13%	?	5	0	15%	1%
Cc1occc1C(=O)N/N=C/c1ccc(Cl)c([N+](=O)[O-])c1	-12%	19%	2	12	-12%	4%
CCN(CC)C(=O)C1=C(C)N(Cc2ccccc2)C(=O)C(CC(=O)NCc2cccs2)C1 (configuration not stated)	.	.	6	-2	.	.
Cc1cccnc1NC(=O)C1CC(=O)N(c2ccc3c(c2)OCCO3)C1 (configuration not stated)	.	.	-1	-4	.	.
SMILES	Gal4-VP16 FLuc	MBNL1 CUG block	CtBP-E1A inh	Six1-Eya2 inh	RORgamma inh	CBFb-RUNX1 inh
Cc1ccn(-c2n[nH]c(C)c2[N+](=O)[O-])n1	-5%	13%	-2	11	13µM*	-1%
COc1ccc(N=Cc2cc(Cc3ccccc3Cl)cc([N+](=O)[O-])c2O)cc1OC	-16%	3%	.	-1	7%	?
C=CCOn1c(=O)c(-c2ccc(OCC)cc2)[n+]([O-])c2ccccc21	0%	?	10	4	1%	.
CC(/C=C/C=C/c1ccccc1)=N\NC(=O)c1cccnc1	3.2µM*	?	5	-2	2.8µM*	1%
CC(C)ON(C(C(=O)NO)C(C)C)S(=O)(=O)c1ccc(-c2ccccc2)cc1 (configuration not stated)	?	.	.	.	10µM*	12%
CC1=C/C(=N\OS(=O)(=O)c2ccccc2)C(C(C)C)=CC1=O	0.79µM*	9%	1	-12	2.8µM*	4%
S=C(Nc1ccc(Nc2ccccc2)cc1)N1CCN(c2ncccn2)CC1	4%[10 µM]	-9%	0	-1	3%	-1%
CC1CC(C)CN(C(=O)COC(=O)CN2C(=O)c3ccccc3C2=O)C1 (configuration not stated)	.	.	8	10	.	.
COc1ccc(-c2n[nH]c(C)c2-c2cnn(-c3ccccc3)c2)c(O)c1C	?	-10%	-17	-8	11µM*	-1%
NC(c1csc(Nc2cnccn2)n1)c1ccccc1Cl (configuration not stated)	.	.	-76*	-67*	.	.
CN(C)c1ccc(/C=N\NC(=O)c2cccc3cc[nH]c23)cc1	?	12%	.	-9	7.9µM*	-2%
C=COCCNC(=S)Nc1ccccc1	-6%	2%	-2	1	-1%	-9%
N#C/C(=N/Nc1ccc([N+](=O)[O-])cc1)C(=N)N1CCCCC1	-12%	?	?	-23	-1%	?
COc1cccc(-n2cc(-c3ccc(F)cc3)[nH]c2=S)c1	?	20%	-21	-13	1.3µM*	.
Cc1ccc(-c2sc(-c3ccccc3)nc2CC(=O)Nc2ccccc2F)cc1	5µM*	-4%	1	-9	?	2%
Oc1ccc(Nc2nc(N3CCCC3)c3ccccc3n2)cc1	?	-23%	?	?	-2%	-17%
Cn1c(=O)c2c(nc(N/N=C/c3ccc(OC(=O)c4ccco4)cc3)n2Cc2ccccc2Cl)n(C)c1=O	-1%	-8%	-1	13	10%	1%
Cc1ccc(NC(=O)c2ccccc2NS(=O)(=O)c2ccc(Cl)s2)cc1	20µM*	.	7	1	?	-3%
